Screening data (PubChem)
Pf Dd2 growth – qHTS Primary assay for Inhibitors of Plasmodium falciparum Dd2 growth in vitro; P. falciparum Dd2 growth, SYBR Green, 72 h; Potency, µM (doses to about 28.9 µM), actives largely listed as inhibitors; actives 4.3% (n = 120,000); AID 1347417, 2020; active means well fitted inhibition curve with a large enough effect; further: nearly all actives have a fitted effect of over 65% in size
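Infected erythrocytes (Dd2, 0.3% parasitemia, 2.5% hematocrit final) are added to compound in RPMI-1640/Albumax II medium, grown 72 h at 37C in low oxygen, then lysed with saponin/Triton-X containing SYBR Green and read by fluorescence.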
Large screens that a line does not name were inactive; ! = not active in a repeat. This is one part of a sample in which hits are shown more often than they occur.

COC1CN(c2cccc(F)c2)C12CCN(C(=O)NC(C)(C)C)CC2 (stereo unspecified)	none
COc1ccc(-c2cc(C[C@@H]3C[C@H](NCc4ccncc4)C3(C)C)no2)cc1	none
CCOc1ccc(C2=NC(c3cccs3)=Nc3ccc(CC)cc3N2)cc1OCC	Pf Dd2 growth 8.91µM
CC(=O)Nc1ccc2c(c1)nc1n2[C@@H](CNC2CCN(C)CC2)COC1	none
CC1(C)[C@H](Cc2cc(-c3ccc(F)cc3)on2)C[C@@H]1NCc1cccnc1	Pf Dd2 growth 7.94µM
O=C1N(C2CCN(Cc3ccc(C(F)(F)F)cc3)CC2)Cc2cccn21	none
CCOc1cccc(CNC(=O)Cn2c(C)ccc(NC(=O)NC)c2=O)c1	none
O=C(c1c(F)cccc1F)N1CCC(OC2CCN(Cc3ccccc3)CC2)CC1	Pf Dd2 growth 11.2µM
CN1C(=O)[C@H]2CN(Cc3ccc(F)c(Cl)c3)C[C@H]2C1=O	none
CCc1ccc(S(=O)(=O)c2cn(CC(=O)Nc3cccc(C)c3)c3ccc(Cl)cc3c2=O)cc1	none
CC(C)(C)OC(=O)N1CCC(c2c(C(=O)NC3CCN(Cc4ccccc4)CC3)cnn2-c2cccc(F)c2)CC1	none
Cc1nn(-c2ccc(C(C)(C)C)cc2)c(C)c1[C@@H]1C=C[C@@H](NC(=O)CCC(=O)O)C1	none
Cc1cccc(N2C(=O)CSC23C(=O)N(Cc2cccc(C(F)(F)F)c2)c2ccccc23)c1 (stereo unspecified)	Pf Dd2 growth 10µM
COc1cccc(CC(=O)N2CCC3(CC2)OC(=O)N(Cc2ncccn2)C3(C)c2ccccc2)c1 (stereo unspecified)	none
CN1CCC(CN2CCC3(CC2)COCCN3C(=O)c2ccccc2)CC1	none
CC(C)c1ccccc1Oc1c(C(F)(F)F)oc2c(CN3CCN(C)CC3)c(O)ccc2c1=O	Pf Dd2 growth 0.32µM
CNC(=O)[C@@H](c1ccccc1OC)N1CCC[C@H]1C(=O)N(C)CCN(C)C	none
CN1CC(=O)N(c2ccccc2)Cc2c1ncnc2N1CCC(O)CC1	none
COc1ccc(CCNc2nc(SCc3ccccc3Cl)nc3ccccc23)cc1OC	Pf Dd2 growth 3.5µM
Cc1cc(-c2nc3ccncc3[nH]2)c(C)[nH]1	Pf Dd2 growth 20µM!
C#CCNC(=O)C[C@@H]1c2nc(NC(=O)C(C)(C)C)sc2C[C@@H]2[C@](C)(CO)[C@H](O)CC[C@]21C	none
Cc1cccc(S(=O)(=O)c2cn(Cc3ccc(F)cc3)c3cc(N4CCOCC4)c(F)cc3c2=O)c1	Pf Dd2 growth 6.3µM
O=C(CN1C(=O)COc2ccc(C(=O)COc3cccc(F)c3)cc21)NCc1ccc(F)cc1	none
CC(C)(C)OC(=O)N1CCC(c2c(C(=O)N3CCCCC3)cnn2-c2ccc(F)cc2)CC1	none
O=C(NCCN1CCCCC1)c1cc2c(s1)CCN(C(=O)c1ccc(Cl)cc1)C2	none
O=C(CC1CCCCC1)N1CC(F)(F)C[C@H]1c1nnc(C2CC2)o1	none
CN1CCNc2cc(Nc3ccncc3)ncc2C1	none
CC(C(=O)N1CCC(c2cc(Cc3ccccc3)[nH]n2)CC1)N1CCCC1=O (stereo unspecified)	none
COc1ccc(Cn2nnc(C(=O)Nc3cc(OC)ccc3OC)c2N)cc1	none
COc1ccc(Nc2n[nH]c(C(O)c3cccc(C(F)(F)F)c3)n2)cn1 (stereo unspecified)	none
Cc1cc(C(=O)N2CC(N(C)Cc3cccnc3)C2)n[nH]1	none
Cn1cnc(CN2CCNc3cc(Nc4ccccc4)ncc3C2)c1	none
COC(=O)c1ccc2nc(CO[C@H]3CN(Cc4cccc(C#N)c4)C[C@H]3F)[nH]c2c1	none
CNC(=O)c1ccc(CC2CCN(C(=O)C3CC3)CC2)cc1	none
CN(C)C(=O)CCC1CCN(S(=O)(=O)c2cccc(F)c2)CC1	none
O=C1CC(c2ccccc2)N(C(=O)Nc2ccccc2F)CCCCCN1 (stereo unspecified)	none
CN(C)c1nccnc1OC1CCN(C(=O)c2ccn[nH]2)C1 (stereo unspecified)	none
COc1ccccc1CN[C@H]1CC(C)(C)[C@@H]2C[C@@](C)(O)CC[C@]12CCC(=O)N1CCOCC1	none
Cc1ncoc1C(=O)NC1CCc2nn(CC3CC3)c(=O)n2CC1 (stereo unspecified)	none
CN1CC(=O)N(c2ccccc2)Cc2c(NCCOc3ccccc3)ncnc21	none
O=C(c1ccccc1F)N1CCC2(CC1)SCC(=O)N2c1ccc(Cl)cc1	none
COc1ccc(S(=O)(=O)N2[C@@H]3CC[C@H]2CC(NC(=O)c2ccc(F)cc2)C3)cc1OC (stereo partly specified)	none
CN1CCC(Oc2nccnc2N2CCc3ccccc3C2)C1 (stereo unspecified)	Pf Dd2 growth 8.9µM
Cn1cccc1CN[C@H]1[C@H](O)[C@@H](N2CCC(C(N)=O)CC2)[C@@H]2OC[C@H]1O2	none
CC1(C)[C@H](Cc2cc(CC3CCCCC3)on2)C[C@@H]1NC(=O)c1ccco1	Pf Dd2 growth 5.01µM
Cc1cccc(Nc2nnc(-c3ccc(C)c(S(=O)(=O)N4CCCCC4)c3)c3ccccc23)c1	none
O=C(Cc1ccccc1F)N1CCC(c2nc3c(nnn3Cc3cccc(Cl)c3)c(=O)[nH]2)CC1	Pf Dd2 growth 10µM
Cc1noc(C)c1S(=O)(=O)NCC(=O)N1CCCCCNC(=O)CC1c1ccccc1 (stereo unspecified)	none
CC(=O)N[C@H]1C[C@@H](Cc2cc(CN3CCCCC3)on2)C1(C)C	Pf Dd2 growth 22µM
COc1ccccc1C1CNC(=O)c2nc(CCN3CCC(C)CC3)[nH]c2C1 (stereo unspecified)	none
CCOc1ccc(Nc2c(S(=O)(=O)c3ccc(C)cc3)cnc3cc(OC)c(OC)cc23)cc1	none
CC(C)(C)c1ccc(OCc2nc3ccccc3n2CCOc2ccccc2)cc1	none
Cc1ccc(NC(=O)Cn2cnc3c(oc4ccccc43)c2=O)cc1	none
CCn1cc(S(=O)(=O)N2CC(N(C)Cc3cccnc3)C2)cn1	none
Fc1ccc(CN2Cc3[nH]cnc3C[C@H]2c2nc(-c3ccc(Cl)cc3)no2)cc1	none
Cc1cc(C)c(-c2n[nH]c3c2C(c2ccccc2F)N(Cc2ccco2)C3=O)c(O)c1 (stereo unspecified)	Pf Dd2 growth 4µM
Cc1nn(-c2ccc(C(F)(F)F)cc2)c(C)c1[C@@H]1C=C[C@@H](NC(=O)CC(C)(C)CC(=O)O)C1	none
CC(C)c1nc2c(c(-c3ccc(O)cc3)n1)CCN(Cc1ccc(C(F)(F)F)cc1)CC2	Pf Dd2 growth 1.78µM
CC(C)c1ccc(CC(=O)N2CCCc3ncc(C(=O)NCCN4CCCC4)cc32)cc1	none
Cc1noc(C)c1C(=O)N1CCC2(CC1)CN(C(=O)N(C)C)Cc1ccccc1O2	none
CCOc1cccc(CNC(=O)C2CCN(c3cn[nH]c(=O)c3)C2)c1 (stereo unspecified)	none
COCCNC(=O)CSc1c2c(nc3cc(Cl)ccc13)CCCC2	none
CN(C)C[C@@H]1CN(S(C)(=O)=O)C[C@H]1NC(=O)CCn1cccn1	none
COc1nc2c(cc1CNC(=O)c1cnc(C)nc1)C(=O)N(C1CCCC1)C2	none
O=C(c1cncc(Br)c1)N1CCC(n2c(=O)[nH]c3ccccc32)CC1	none
COc1ccc(CN2CCN(Cc3cc(=O)oc4cc(C)ccc34)CC2)c(OC)c1OC	none
CCc1n[nH]c(CC2CCN(C(=O)COc3ccc(C)cc3)CC2)n1	none
CCNC(=O)N1CC(N(CC)C2CCOCC2)C1	none
COCc1ccc(CN[C@H]2C[C@@H](Cc3cc(CN4CCCCC4)on3)C2(C)C)o1	Pf Dd2 growth 11µM
